Data reported in paper PMC4336329 (PLoS ONE, 2015).
Screen size: about 310,000 compounds; about 2,200 (0.71%) showed an effect of 50% or more. The effect is printed as a negative number. The entries come from a sample that favours strong results as a whole.

biological target: human ether-à-go-go-related gene (hERG) potassium channel (human, UniProt Q12809); experiment: primary screen, population patch clamp on CHO cells stably expressing hERG; higher = less effect of the substance
Sequence (Q12809 whole entry, looked up): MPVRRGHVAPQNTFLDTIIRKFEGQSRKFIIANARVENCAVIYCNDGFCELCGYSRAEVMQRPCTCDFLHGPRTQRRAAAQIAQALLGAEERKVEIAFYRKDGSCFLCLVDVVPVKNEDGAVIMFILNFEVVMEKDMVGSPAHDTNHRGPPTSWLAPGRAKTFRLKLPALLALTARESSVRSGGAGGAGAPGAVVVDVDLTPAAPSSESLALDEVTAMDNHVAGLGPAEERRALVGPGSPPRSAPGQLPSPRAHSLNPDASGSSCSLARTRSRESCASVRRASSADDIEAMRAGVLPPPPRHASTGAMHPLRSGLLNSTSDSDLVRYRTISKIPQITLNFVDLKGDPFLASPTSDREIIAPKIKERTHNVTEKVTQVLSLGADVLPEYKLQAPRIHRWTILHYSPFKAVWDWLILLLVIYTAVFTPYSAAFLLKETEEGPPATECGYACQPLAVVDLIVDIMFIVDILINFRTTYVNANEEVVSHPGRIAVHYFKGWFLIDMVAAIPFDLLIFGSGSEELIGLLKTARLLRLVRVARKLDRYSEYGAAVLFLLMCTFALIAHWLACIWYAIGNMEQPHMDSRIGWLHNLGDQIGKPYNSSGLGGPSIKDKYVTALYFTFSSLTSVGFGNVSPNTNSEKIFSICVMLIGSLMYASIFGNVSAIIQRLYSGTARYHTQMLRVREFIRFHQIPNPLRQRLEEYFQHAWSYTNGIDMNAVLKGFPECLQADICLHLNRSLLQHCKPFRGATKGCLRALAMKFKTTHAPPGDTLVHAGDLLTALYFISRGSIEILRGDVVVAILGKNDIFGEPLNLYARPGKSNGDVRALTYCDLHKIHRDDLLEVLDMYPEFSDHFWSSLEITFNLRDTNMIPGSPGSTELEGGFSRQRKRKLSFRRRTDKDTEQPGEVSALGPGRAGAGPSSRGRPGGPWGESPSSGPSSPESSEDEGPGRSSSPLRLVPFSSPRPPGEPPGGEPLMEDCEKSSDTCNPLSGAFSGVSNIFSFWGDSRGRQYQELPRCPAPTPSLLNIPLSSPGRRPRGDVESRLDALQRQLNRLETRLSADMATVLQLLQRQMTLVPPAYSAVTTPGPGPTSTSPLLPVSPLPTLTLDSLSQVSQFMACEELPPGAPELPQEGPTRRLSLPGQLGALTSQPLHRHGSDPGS

Point of comparison: `CC(C)N(C)CCOC(=O)/C=C/c1ccccc1.Cl`, “hERG current change (%, negative = inhibition) at 1uM” value 12%. Against it:
- Cc1cc(C)c(N2C(=O)C3C4CC(=O)C(c5ccccc54)C3C2=O)c(C)c1 (stereo not shown) — lower, 3.35%
- CC(Oc1ccc(Cl)cc1)c1ccnc(N)n1 (stereo not shown) — higher, 15.5%
- Cc1nc(COc2ccc(C(=O)NCc3ccccc3CN3CCCCC3)cc2)cs1 — lower, -10.6%
- Cc1sc(-n2c(C)cc(C=C3C(=O)NC(=O)NC3=O)c2C)c(C#N)c1C — lower, 11.2%
- CN(c1ccccc1)c1nc(N)c([N+](=O)[O-])c(N2CCCCC2)n1 — lower, 7.57%
- O=C(/C=C/c1ccccc1)C1=C(O)C(=O)N(CCO)C1c1ccccc1[N+](=O)[O-] (stereo not shown) — lower, 11.9%
- CCOc1ccc(N2CC(C(=O)N3CCN(c4ccccn4)CC3)CC2=O)cc1 (stereo not shown) — lower, -9.35%
- FC(F)(F)C(Oc1nc(Nc2ccc(Cl)cc2)nc(N2CCOCC2)n1)C(F)(F)F — lower, 11.9%
- CCCOc1ccc(/C=c2\sc3nc(-c4ccco4)nn3c2=O)cc1OCC — lower, 5.32%
- Cc1ccc(NC(=O)COc2ccccc2C(N)=O)cc1S(=O)(=O)N1CCCCCC1 — lower, -0.137%
- CCOCCCNC(c1ccccc1)c1ccncc1 (stereo not shown) — higher, 15.3%
- CN(C)c1ccc(/C=N/NC(=O)c2ccc3c(c2)OCO3)cc1 — lower, 1.12%
- CCOc1ccc(C(=O)NC(=S)Nc2ccccc2N2CCCCC2)cc1[N+](=O)[O-] — lower, 8.22%
- CCOc1ccc(C(=O)Nc2ccccc2N2CCN(C(=O)c3ccccc3)CC2)cc1[N+](=O)[O-] — lower, -84%
- CN1CCN(c2ccccc2NC(=O)c2cccc([N+](=O)[O-])c2)CC1 — lower, -67.1%
- O=C(Nc1ccccc1N1CCCCC1)c1cccc([N+](=O)[O-])c1 — lower, 9.68%
- CCOc1ccccc1NC(=O)c1ccc(OCC)c([N+](=O)[O-])c1 — lower, 1.13%
- O=C(Nc1ccccc1N1CCOCC1)c1cccc([N+](=O)[O-])c1 — lower, 2.37%
- Cc1nc2nc(SCC(=O)N3CCOCC3)nn2c(C)c1Cc1c(F)cccc1Cl — lower, 3.11%
- CCOc1cc(N2CCOCC2)c(OCC)cc1NCC(=O)N1CCN(Cc2ccccc2)CC1.Cl — lower, 9.92%
- COc1ccc(NC(=O)Nc2nnc(-c3ccco3)s2)cc1 — higher, 12.3%
- NC(=O)c1nsc(C(=O)N(c2ccc(Cl)cc2)C(C(=O)NCC2CCCO2)c2cccs2)c1N (stereo not shown) — lower, 10.7%
- S=C(Nc1ccc(Cl)cc1Cl)N1CCN(c2ccccn2)CC1 — higher, 12.7%
- Cc1sc2ncnc(SCC(=O)N3CCN(C(=O)c4ccco4)CC3)c2c1C — lower, -67.3%
- Cc1sc2nc(C(C)C)nc(SCC(=O)N3CCN(C(=O)c4ccco4)CC3)c2c1C — lower, -41.5%
- Cc1nc(SCC(=O)N2CCN(C(=O)c3ccco3)CC2)c2c(C)c(C)sc2n1 — lower, -43.9%
- O=C(CSc1nn(-c2ccc(Cl)cc2)c(=S)s1)N1CCN(C(=O)c2ccco2)CC1 — lower, -44.1%
- O=C(CSc1nn(-c2ccc(F)cc2)c(=S)s1)N1CCN(C(=O)c2ccco2)CC1 — lower, -64.6%
- O=C(CSc1nc(-c2ccc(F)cc2)cs1)N1CCN(C(=O)c2ccco2)CC1 — lower, -43.2%
- COc1cc(OC)cc(C(=O)Nc2cccc3cccnc23)c1 — higher, 19.3%
- Cc1cnc(CN(C)C(=O)CC2C(=O)NCCN2Cc2cccc(F)c2F)[nH]1 (stereo not shown) — lower, 11.2%
- O=C(NCc1n[nH]c(=S)n1-c1cccc(Cl)c1)c1cccs1 — lower, 9.04%
- COc1ccccc1C(C)Nc1nc(-c2cccnc2)nc2ccccc12 (stereo not shown) — higher, 12.2%
- CCOc1ccccc1OCCOCCN1CC(C)OC(C)C1 (stereo not shown) — lower, 2.22%
- Cc1[nH]c2ccccc2c1/C=C/c1nc2ccccc2c(=O)n1-c1ccc([N+](=O)[O-])cc1 — lower, -1.09%
- Cc1ccc(NC(=S)NC(=O)c2ccc(Br)o2)c(C)c1 — higher, 13.3%
- Cc1n[nH]c(=O)nc1N/N=C/c1cccs1 — higher, 14.8%
- Nc1[nH]c(N=NC(=O)c2ccccc2)c2ccccc12 — lower, 10.1%
- Nc1ccccc1C(=O)N=Nc1[nH]c(N)c2ccccc12 — higher, 21%
- Nc1[nH]c(N=NC(=O)c2ccccc2O)c2ccccc12 — lower, -57.5%
- O=c1[nH]c(CN2CC=C(c3ccccc3)CC2)nc2scc(-c3cccs3)c12 — higher, 14.1%
- Cc1cc(C)c2[nH]c3nc(SCC(=O)O)nnc3c2c1 — higher, 16.7%
- CC1CN(C)C(C)CC1OC(=O)C(c1ccccc1)c1ccccc1 (stereo not shown) — lower, -68.3%
- CC1CN(C(C)C)C(C)CC1OC(=O)c1ccccc1 (stereo not shown) — higher, 16.7%
- CN(C)[C@@H]1CCC[C@H]1OC(=O)C(c1ccccc1)c1ccccc1 — lower, -40.2%
- Cl.O=C(CN1CCN(c2ccc(F)cc2)CC1)N1CCC(Cc2ccccc2)CC1 — lower, -5.57%
- O=C(CCS(=O)(=O)Cc1ccccc1)N1CCc2ccccc2C1 — lower, 8.69%
- O=C(CN1CCC(Cc2ccccc2)CC1)N1CCc2ccccc2C1 — lower, -62.2%
- O=C(NCCNc1ccccc1[N+](=O)[O-])c1cc(F)c(F)cc1Cl — lower, -2.68%
- COc1cc(NC(=O)C(C)Oc2ccccc2)c(C(=O)O)cc1OC (stereo not shown) — lower, 9.7%
- Cl.OC(c1cccc(Cl)c1)(c1cccc(Cl)c1)C1CN2CCC1CC2 (stereo not shown) — lower, -69.6%
- Cl.OC(c1ccccc1)(c1ccccc1)C1CN2CCC1CC2 (stereo not shown) — lower, -1.7%
- OC(c1ccccc1)(c1ccc(Cl)cc1)C1CN2CCC1CC2 (stereo not shown) — lower, -11.9%
- CCOC(=O)c1ccccc1NC(=O)[C@@H]1CCCN1C(=O)OC(C)(C)C — lower, 3.14%
